This is a sample that favours compounds with a hit; in the whole collection about 3.9% have one here.
FBA Mtb inh: inhibits M. tuberculosis FBA enzyme. purified M. tuberculosis FBA, fluorescence read-out. inhibition, % at 1 µM. hit rate 2.3% among 360,000. AID 588726; in the data active = inhibition above about 27%;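 note: 0% = vehicle and 100% = reference inhibitor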
Target sequence (P9WQA3 whole entry, looked up): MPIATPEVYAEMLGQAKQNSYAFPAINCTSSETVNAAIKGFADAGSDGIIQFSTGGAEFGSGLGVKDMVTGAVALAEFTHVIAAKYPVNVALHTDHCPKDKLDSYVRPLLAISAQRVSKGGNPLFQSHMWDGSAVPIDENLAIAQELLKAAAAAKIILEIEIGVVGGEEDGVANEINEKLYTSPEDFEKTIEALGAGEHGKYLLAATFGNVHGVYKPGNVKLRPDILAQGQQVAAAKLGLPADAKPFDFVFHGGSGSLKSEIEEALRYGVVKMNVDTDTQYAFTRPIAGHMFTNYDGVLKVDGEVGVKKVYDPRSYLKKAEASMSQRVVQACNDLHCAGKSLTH
SARS 3CLpro inh: SARS-CoV 3CLpro protease inhibition; inhibition, % at 6 µM; recombinant SARS-CoV 3CLpro, quenched FRET peptide cleavage; AID 1706; P0C6X7; hit rate 0.14% among 290,000; in the data active = inhibition above about 12%
PrPC TRFRET: reduces human prion protein on the cell surface | P04156 | hit rate 0.43% among 370,000 | inhibition, % at 13.8 µM | cell surface PrPC, TR-FRET read-out; in the data active = inhibition above about 24%; note: 0% = median of the test wells and 100% = reference compound wells
GDH-TPI counter: GDH-TPI coupled enzyme inhibition counter-screen; GDH-TPI coupled enzyme counterscreen, NADH absorbance; inhibition, % at 4.8 µM; hit rate 1.2% among 360,000; in the data active = inhibition above about 30%;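 note: 0% = DMSO wells and 100% = wells lacking the enzyme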
BH1578 lux ind: quorum light induction in luxS cqsA deficient V. cholerae; V. cholerae BH1578 lux reporter, luminescence, 6 h; activation, % at 18.7 µM; hit rate 0.16% among 350,000; in the data active = activation mostly above about 9.7%, no sharp cut-off
* hit, by the source's call; i = inactive; x = not tested or not shown; + = active, no number.

SMILES | FBA Mtb inh | SARS 3CLpro inh | PrPC TRFRET | GDH-TPI counter | BH1578 lux ind
COc1ccccc1C=NN=Cc1ccccc1OC | -2 | x | -3 | 31* | i
O=C(O)c1cc(-c2ccco2)nc2ccccc12 | 181* | -3 | -1 | 26 | 0
O=C(COc1ccc2ccc(=O)oc2c1)N1CCN(C(=O)C2COc3ccccc3O2)CC1 (stereo not drawn) | 23 | 7 | -4 | 16 | i
COc1ccc(-c2cn3cccnc3n2)cc1NC(=O)C1CCCC1 | 16 | -5 | 0 | 23 | 0
COc1ccc(/C=N/NC(=S)Nc2ccccc2[N+](=O)[O-])cc1O | -9 | -9 | -21 | 49* | 0
C=CCn1c(SCC(=O)Nc2ccccc2-c2ccccc2)nnc1-c1ccccc1 | x | x | 11 | x | x
COc1ccc(/C=C/S(=O)(=O)NCc2ccc(F)cc2)c(CNC(=O)OC(C)(C)C)c1 | x | x | -7 | x | x
COc1ccccc1NC(=O)C(=O)c1cn(CC(=O)N2CCOCC2)c2ccccc12 | 0 | -6 | -3 | 23 | -11
O=C1OCCN1C(=O)[C@H]1[C@H](c2ccccc2)C(c2ccccc2)=NN1c1ccc(Br)cc1 | 43* | x | 2 | 16 | i
CCN(C(=O)CSc1nnc(SC(C)C)s1)C1CCS(=O)(=O)C1 (stereo not drawn) | -2 | x | 5 | 5 | i
CC(=O)C1=C(O)C(=O)N(c2ccc(S(=O)(=O)Nc3nccs3)cc2)C1c1ccc(F)cc1 (stereo not drawn) | -2 | 1 | -3 | 32* | 0
Cc1cc(OCc2nn[nH]n2)c2c(C)c(CC(=O)O)c(=O)oc2c1 | + | -2 | -7 | 19 | i
O=C(CC(c1ccccc1)c1ccccc1)Nc1ccc(Cl)cn1 | 0 | 4 | 29* | -1 | x
Cc1c(C)c2ccc(OCC(=O)N3CCC[C@@H]3C(=O)O)c(C)c2oc1=O | 129* | 3 | 5 | 8 | -1
CCc1ccc(-c2cc(C)no2)cc1S(=O)(=O)N1CCCN(Cc2ccc(F)cc2)C1 | -1 | 2 | -9 | 0 | -1
O=C(NCC(=O)N(Cc1cccs1)C(C(=O)NC1CCCC1)c1cccnc1)c1ccco1 (stereo not drawn) | 117* | 2 | -3 | -3 | 1
C[C@@H](/C=C/C(=O)OC(C)(C)C)Sc1ccc(C(C)(C)C)cc1 | x | x | -2 | x | x
Cc1nc(NC(=O)CCN2C(=O)C3CC=CCC3C2=O)sc1C (stereo not drawn) | 0 | -4 | 4 | -16 | i
COC(CSc1nc(N)c2c3c(sc2n1)CN(C)CC3)OC | 181* | 2 | 0 | 36* | 0
O=c1c2ccccc2nc(-c2ccccc2)n1-c1ccccc1 | 2 | -4 | -14 | 13 | 0
C=CCN1C(C(=O)OC)CN(Cc2cn(CCC3OCCO3)nn2)CCS1(=O)=O (stereo not drawn) | x | x | -3 | x | x
COc1ccc(-n2c(SCC(=O)C(C)(C)C)nc3c(sc(=S)n3-c3ccccc3)c2=O)c(OC)c1 | 2 | 4 | 3 | 9 | i
CCN(CC)CCCNc1oc(-c2ccc(OC)c(OC)c2)nc1C#N | 164* | 3 | 0 | 17 | i
CCOc1ncccc1C(=O)NCc1ccc(OC)cc1 | 0 | 2 | x | -9 | x
N#Cc1c(-c2ccccc2)[nH]c(=S)[nH]c1=O | 3 | 6 | 6 | 17 | -1
SMILES | FBA Mtb inh | SARS 3CLpro inh | PrPC TRFRET | GDH-TPI counter | BH1578 lux ind
Cc1noc(NS(=O)(=O)c2ccc(N/C=C/C(=O)c3cccnc3)cc2)c1C | 0 | 0 | -15 | 34* | 2
CCOC(=O)C(NC(=O)c1ccccc1)=C1C=C(C)OC(C)=C1 | -3 | 3 | -5 | 42* | 1
CC(=NCc1cccnc1)c1c(O)n(C2CCCCC2)c(=O)[nH]c1=O | 0 | -1 | 6 | 8 | 0
Cc1nn(-c2ccccc2)c2c1cc1c(=O)n(C)c(=O)nc-1n2-c1ccccc1F | 164* | -3 | -2 | 1 | 0
Cc1cc(N(C)Cc2ccccc2)nc2cc(O)ccc12 | + | -3 | 0 | 9 | i
CCOC(=O)c1cc2c(=O)n3ccccc3nc2n(CC(C)C)c1=NC(=O)c1ccco1 | 135* | -1 | -25 | 9 | i
O=C1NC(=O)/C(=C/c2cccc3ccccc23)S1 | 0 | -1 | 5 | 37* | i
O=C(COc1ccc2c3c(c(=O)oc2c1)CCCC3)N1CCN(c2ccccc2)CC1 | -1 | 0 | -4 | 12 | 0
O=Cc1ccc2c(c1)OCCOCCOCCOCCO2 | -1 | x | -6 | 11 | -1
CCN(CC)c1ccc(/C=N/n2nnnc2N)c(O)c1 | 1 | -5 | -4 | 38* | 2
Cc1ccccc1N1CCN(C2=Nc3ccccc3Sc3ccccc32)CC1 | x | x | -9 | x | x
Cc1ccc(S(=O)(=O)N2CCN(C(=O)C3CSC4(C)CCC(=O)N34)CC2)cc1C (stereo not drawn) | -2 | x | -1 | 9 | i
CCOc1ccc2nc(NC(=O)c3ccc(OC)c(S(=O)(=O)N4CCOCC4)c3)sc2c1 | -2 | -1 | 5 | 7 | 44*
CCN(c1ccccc1)S(=O)(=O)c1ccc(Cl)c(C(=O)NC2CCN(Cc3ccccc3)CC2)c1 | 1 | x | -10 | -2 | i
CCCCn1c(/N=C/c2ccccc2NS(=O)(=O)c2ccc(C)cc2)nc2ccccc21 | 0 | -1 | -3 | 10 | 0
COc1ccccc1N=Cc1c(O)n(C)c(=O)n(C)c1=O | 2 | 1 | 3 | 20 | 1
O=C(N/N=C/c1ccc(-c2cccc(C(F)(F)F)c2)o1)c1cccc(F)c1 | 3 | 3 | 2 | 44* | 0
C/C=C(/C)C(=O)O[C@@H]1c2c(ccc3ccc(=O)oc23)O[C@@H]1C(C)(C)OC(=O)/C(C)=C\C | 11 | -2 | 0 | 7 | -5
CCC12OC(=N)C(C#N)(C1C)C(C#N)(C#N)C(c1ccccc1)O2 (stereo not drawn) | 144* | -1 | -5 | 17 | 0
CCCCCCCCN1C(=O)[C@H](CC(=O)NCCCOCCCC)C[C@@]2(C(=O)OC)CCCCC=C12 | x | x | -8 | x | x
COc1cc(/C=N/NC(=O)Cc2ccccc2)cc([N+](=O)[O-])c1O | -7 | 0 | -33 | 59* | 0
CN(C)S(=O)(=O)c1ccc(-c2csc(N/N=C/c3ccco3)n2)cc1 | -3 | -4 | 3 | 33* | 0
O=C(O)c1cccc(-c2ccc(/C=N/NC(=O)c3cccnc3)o2)c1 | 23 | 2 | -7 | 57* | i
COc1ccc(-c2nc(C#N)c(NCCCn3ccnc3)o2)cc1OC | + | 2 | 4 | 12 | 0
O=C(O)c1ccc(/C=N/Nc2ccc(C(F)(F)F)cn2)cc1 | 0 | 8 | -6 | 38* | 0
Cc1cccn2c(=O)c3cc(C(=O)NCCc4ccccc4)c(=N)n(CCCn4ccnc4)c3nc12 | 129* | -4 | -27 | -4 | 0
CC(=O)Nc1sc2c(c1-c1nc3ccccc3s1)CCN(C(C)C)C2 | 8 | -5 | x | 33* | 0
COc1ccc(/C=C/C(=O)NC(=S)NNC(=O)c2cc(OC)c(OC)c(OC)c2)cc1OC | 0 | 4 | -1 | 51* | -1
COc1ccc(CNn2c(-c3ccccc3F)nc3ccccc3c2=O)cc1OC | -2 | 1 | -9 | -13 | 0
